# High-throughput results (PubChem)
# Bead autofluor = flagged as autofluorescent in microsphere protease counterscreen | compound autofluorescence counterscreen, microsphere flow cytometry; hits give high values | fluorescence intensity (test concentration not listed) | 360,000 compounds, 3.1% hits | AID 624483; in the data active = fluorescence intensity above about 16000; inconclusive = no clear call, values can overlap the other calls
# Anthrax LF inh2 = Bacillus anthracis LF protease inhibitors, primary screen, biochemical, multiplex microsphere, MLPCN library; multiplex microsphere protease cleavage assay; Lethal factor (Bacillus anthracis), P15917; 360,000 compounds, 0.12% hits; inhibition, % at 10 µM; also: plate controls were buffer without enzyme for full effect and enzyme alone for no effect
# Target sequence (P15917 whole entry, looked up): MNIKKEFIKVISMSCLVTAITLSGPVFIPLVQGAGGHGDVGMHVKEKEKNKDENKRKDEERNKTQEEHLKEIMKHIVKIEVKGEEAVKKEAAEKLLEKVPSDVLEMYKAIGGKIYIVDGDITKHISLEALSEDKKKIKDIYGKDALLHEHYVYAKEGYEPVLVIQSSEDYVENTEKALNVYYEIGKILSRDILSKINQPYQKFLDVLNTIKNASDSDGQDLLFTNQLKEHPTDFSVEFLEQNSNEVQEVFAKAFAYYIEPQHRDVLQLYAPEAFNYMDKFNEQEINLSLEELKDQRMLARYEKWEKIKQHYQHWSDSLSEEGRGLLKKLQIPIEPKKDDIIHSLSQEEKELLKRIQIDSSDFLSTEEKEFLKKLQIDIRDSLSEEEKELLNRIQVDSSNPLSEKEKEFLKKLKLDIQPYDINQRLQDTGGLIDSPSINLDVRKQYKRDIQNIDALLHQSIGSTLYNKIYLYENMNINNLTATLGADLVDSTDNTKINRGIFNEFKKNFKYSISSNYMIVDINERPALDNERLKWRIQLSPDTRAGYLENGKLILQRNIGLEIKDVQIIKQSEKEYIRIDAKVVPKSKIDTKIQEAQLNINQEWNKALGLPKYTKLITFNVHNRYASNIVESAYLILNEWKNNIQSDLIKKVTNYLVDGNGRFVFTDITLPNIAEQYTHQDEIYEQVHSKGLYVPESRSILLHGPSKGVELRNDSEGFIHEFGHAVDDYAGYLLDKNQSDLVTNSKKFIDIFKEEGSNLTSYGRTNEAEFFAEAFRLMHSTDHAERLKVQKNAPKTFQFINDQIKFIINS
# BoNT A protease = BoNT/A light chain protease inhibitors, primary screen, biochemical, flow cytometry, MLPCN library; AID 588499, 2011; Botulinum neurotoxin type A light chain protease (Clostridium botulinum A str. ATCC 3502); inhibition, % at 10 µM; 360,000 compounds, 0.17% hits; multiplex microsphere protease substrate cleavage; also: plate controls were buffer without enzyme for full effect and enzyme alone for no effect
# BoNT F protease = BoNT/F light chain protease inhibitors, primary screen, biochemical, flow cytometry, MLPCN library; 360,000 compounds, 0.22% hits; inhibition, % at 10 µM; AID 588497, 2011; Multiplex microsphere protease cleavage assay; in the data active = inhibition above about 35%, passing the limit was not always enough; inconclusive = no clear call, values can overlap the other calls; also: plate controls were buffer without enzyme for full effect and enzyme alone for no effect
# Numbers without * were called inactive; ? = inconclusive. An excerpt weighted towards active compounds, which were near 3.5% of everything screened. Rule as the data show it, unless noted: active = inhibition above about 30%; inconclusive = no clear call, values can overlap the other calls; inactive = below that.
SMILES,Bead autofluor,Anthrax LF inh2,BoNT A protease,BoNT F protease
Cc1ccc(-c2noc(CCC(=O)NCC3CCCO3)n2)cc1 (stereo not drawn),23346*,-1,0,-1
CCN(CC(=O)Nc1ccccc1C(F)(F)F)C(=O)C1CCC1,5000,1,4,-1
Cc1cccc(OCC(=O)NCCN2CCOCC2)c1,20366*,-2,-2,-5
COc1cc2c(C(=O)N3CCN(C)CC3)c(C)n(-c3ccccc3)c2cc1Br,25113*,1,-2,-3
CC1=C(CC(=O)c2ccccc2)C(=O)c2ccccc2C1=O,18823*,-2,?,7
CCCc1cc(=O)n2c(nc3ccccc32)[nH]1,3839,-8,-1,-28
CCc1nc2oc3cc(OC)ccc3c(=O)c2c(=O)n1Cc1ccccc1,24709*,-1,?,-4
C=CCNC(=O)c1ccc2nc(-c3ccccc3)c(-c3ccccc3)nc2c1,3442,1,2,-14
Cc1cc(C)cc(-n2nc(C)cc2N)c1,16680*,0,?,0
Cc1ccc(CN(CC(=O)NC(C)(C)C)C(=O)CNC(=O)c2cccs2)cc1,3634,1,0,-2
COc1cc(Cl)ccc1OCc1cc(C(=O)NCc2cc(C(C)C)no2)no1,6078,2,-1,-4
COc1cccc2cc(C(=O)C3=C(O)C(=O)N(CCN(C)C)C3c3ccc(Cl)cc3)oc12 (stereo not drawn),3918,30*,?,?
COc1ccc(-c2nnn(CC(=O)N(CC(=O)NCCC(C)C)Cc3cccs3)n2)cc1OC,16733*,-3,?,-2
C[C@@H]1CN([C@@H](C)CO)C(=O)CCCn2nncc2CO[C@H]1CN(C)Cc1cccnc1,3578,0,0,-4
COc1c(C)cc(S(=O)(=O)N2CCCC2)c(C)c1C,17139*,-2,-2,-5
N#C/C(=C/c1ccc(N2CCCCC2)o1)C(=O)Nc1ccc(Cl)cc1,17947*,-1,-1,36*
CS(=O)(=O)N(CC(=O)N1CCc2ccccc2C1)c1ccccc1Br,3587,8,-2,0
O=C(NC1CCCC1)C(c1ccc(F)cc1)N(Cc1ccccc1Cl)C(=O)CCl (stereo not drawn),7351,-1,1,4
CCc1c(C(=O)Nc2ccccc2C(N)=O)csc1C,5342,1,3,13
CC(Sc1cccc[n+]1[O-])C(=O)NC1CCCCC1C (stereo not drawn),4192,0,-1,2
COc1ccc(CN2CCCC(C(=O)c3ccc(Cl)cc3)C2)c(O)c1 (stereo not drawn),3167,4,5,35*
CC(C)(C)c1ccc(C(=O)CCCSC2=C(C#N)C(c3ccco3)C3=C(CCCC3=O)N2)cc1 (stereo not drawn),23545*,-5,?,-6
O=C(Cc1ccccc1)NCC(=O)OCc1cccc([N+](=O)[O-])c1,5820,1,-2,1
O=C(NCc1ccc2c(c1)OCO2)c1cccc(S(=O)(=O)N2CCCCC2)c1,17025*,-1,?,-3
CN(C)c1ccc(NC(=O)c2cn(-c3ccccc3)nc2-c2cccs2)cc1,6416,-3,0,-22
SMILES,Bead autofluor,Anthrax LF inh2,BoNT A protease,BoNT F protease
O=C1CC(c2ccccc2)CN1C(=O)c1cccnc1 (stereo not drawn),4483,-3,0,1
CCCCn1c(O)c(C(CC)=Nc2ccc(OC)cc2OC)c(=O)[nH]c1=O,9292,-23,-1,-12
O=C(Nc1ccccc1)N1CCC(C(=O)N(Cc2ccco2)Cc2cccs2)CC1,20994*,-3,?,4
Cc1cc(C)c(OCC(=O)OC(C)C(=O)NC2CC2)c(C)c1 (stereo not drawn),5790,-1,0,-2
CC[C@@]1(C(=O)OC)N[C@H](CN(C)S(=O)(=O)c2ccc(C(C)(C)C)cc2)[C@@H]2C(=O)N(C)C(=O)[C@@H]21,3569,-2,-1,-1
COC(=O)[C@@H](NC(=O)NCc1cccs1)C(C)C,18068*,-5,3,-1
COc1ccc(OCC(=O)OC2CCCN(C)C2)cc1 (stereo not drawn),3824,0,-1,?
CCCCCn1c(CN2CCN(Cc3ccccc3)CC2)nc2c1c(=O)[nH]c(=O)n2C,22888*,0,-1,-1
Cc1cccc2c1NC(=O)C21OCC(CO)([N+](=O)[O-])CO1 (stereo not drawn),3134,9,-2,13
Cc1ccc(S(=O)(=O)N2CC(C)N(C(=O)N3CCOCC3)C2)cc1 (stereo not drawn),3738,5,-1,9
Cc1nnc(NC(=O)CSc2nnc(C(C)NC(=O)c3ccccc3F)n2C)s1 (stereo not drawn),3473,-3,0,24
CCCCNS(=O)(=O)c1ccc(NC(=O)c2c(-c3ccccc3Cl)noc2C)cc1,19198*,4,2,0
COc1cccc(N(CC(=O)N2CCCC2)S(C)(=O)=O)c1,3824,-13,-5,?
CCCCn1c(N)c(N(CC)C(=O)C2CCN(C(=O)c3ccccc3C)CC2)c(=O)[nH]c1=O,3994,1,0,-3
CNc1nc(Oc2ccccc2C(=O)OC)nc(SC)n1,21738*,2,3,5
O=C1c2ccccc2C(=O)N1OCc1ccccc1,9173,-2,0,1
CC(C)(C)Nc1nc(SCc2ccccc2)nc(N2CCOCC2)n1,23358*,-5,?,-7
COc1ccc(NC(=O)c2ccc(-n3cccn3)nc2)c(OC)c1,22774*,-6,-3,-6
CCCCC1CC(=O)NC1(C(=O)OCC)C(=O)OCC (stereo not drawn),3725,-5,0,-2
CCN1c2ccccc2NC2N=C(OC)C(c3ccccc3)C21 (stereo not drawn),25940*,0,?,-11
COc1ccc(CC2(C)OC(c3ccc([N+](=O)[O-])cc3)=NN2C(C)=O)cc1 (stereo not drawn),4117,1,11,2
Cn1c2ccc(Cl)cc2c2nc3ccccc3nc21,4173,25,40*,18
CC(C)(C)CC(C)(C)NC(=S)Nc1ccc2nc(-c3ccccn3)c(-c3ccccn3)nc2c1,6947,18,42*,18
O=C(C1CCOCC1)N1CCC(CO)(CCc2ccccc2)CC1,2785,-2,0,-8
Cc1c(C(=O)NCc2cccnc2)oc2ccccc12,23977*,-1,-1,-3
SMILES,Bead autofluor,Anthrax LF inh2,BoNT A protease,BoNT F protease
COCCn1c(SCC(=O)Nc2cccc(C(=O)OC)c2)nc2ccccc2c1=O,16194*,-2,1,-1
CC(=O)Oc1[nH]c(=O)c2cccc3c2c1CCC3,3856,-2,0,-10
COc1ccc(C2=Cc3ccc(OC(C)=O)cc3OC2)cc1,3759,-6,0,-5
CSCC[C@H](NC(=O)OC(C)(C)C)C(=O)N1CCC(C(=O)N[C@@H](C)C(=O)O)CC1,20586*,0,?,0
Cc1cc(CCCCCCCCc2cc(C)cc(=O)o2)oc(=O)c1,8712,-1,0,2
O=C(O)CCCCCNC(=O)c1ccc(C(=O)NCCCCCC(=O)O)cc1,4778,-3,0,-1
O=C(O)CCCCCNC(=O)c1ccncc1,19428*,-5,?,0
C/C(=N\NS(=O)(=O)c1ccc(Cl)c([N+](=O)[O-])c1)c1cc2ccccc2o1,22417*,0,?,-12
